Experimental data from PubChem BioAssay AID1053144 (Broad Institute, 2014).
Out of some 3,400 compounds screened, about 160 (4.7%) were called active.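 The calls were made as follows: active = fitted curve reaches 30% activation at a concentration no higher than the top valid tested dose, luminescence rising; inconclusive = no clear call, values can overlap the other calls; inactive = signal moving opposite to the expected increase, plus the rest.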 The list is a sample of the results. Measured potencies and affinities stand elsewhere.

Assay: Wnt/beta-catenin signaling activators, dose response, cell-based, iPS-derived NPC, luciferase, Wnt3a, cherry-pick (AID 1053144);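 also: Wnt3a stimulus is conditioned medium from Wnt3a-transfected mouse L cells at 5% in well; 0% = neutral control wells and 100% = CHIR-99021 positive control wells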
Details: NPC TCF/LEF luciferase reporter, Wnt3a EC25, 24 h; series mostly up to 26 µM; activation: at the top concentration

activation, inactive:
Cc1ccc(NC(=O)CSc2nccn2Cc2ccco2)c(C)c1 6.3%
Cn1c(CCNC(=O)c2ccco2)nc2cc(NC(=O)c3ccccc3)ccc21 17.2%
CCC(=O)NCCc1nc2cc(NC(=O)c3ccc(Cl)cc3)ccc2n1C 5.88%
Clc1ccccc1Nc1nc(-c2cccnc2)cs1 9.94%
Nc1ccccc1-n1cccc1 20%
Cc1ccc(S(=O)(=O)N2CCCC(C(=O)Nc3ccc(NC(=O)c4ccccn4)cc3)C2)cc1 (stereo not given) 0.501%
Oc1ccc(-c2csc(Nc3ncccn3)n2)c(O)c1 14.6%
Clc1ccc(-c2nc3n(n2)Cc2ccccc2-3)cc1 1.17%
COc1ccc(-c2nc3n(c2C)Cc2ccccc2-3)cc1 12.4%
Cn1c(-c2ccc(F)c(F)c2)cc2onc(-c3ccccc3)c2c1=O 5.39%
NC(=O)C1CCN(C(=O)c2cc3c(s2)CCCCC3)CC1 2.7%
O=C(Nc1nc(-c2nc3ccccc3s2)cs1)C1CC1 17%
O=C(Nc1nc(-c2ccc3c(c2)OCCO3)cs1)C1CCCC1 16.9%
CC(C)(C)c1ccc(NC(=O)c2ccccc2)c([N+](=O)[O-])c1 3.96%
O=C(Nc1ccc2c(c1)OCO2)Nc1ccccn1 13.8%
Cc1ccc(CNC(=O)c2ccc(Cn3cc(-c4ccc(C)cc4)nc3-c3ccncc3)cc2)cc1 8.59%
Nc1nc(-c2cc(-c3ccccc3)no2)cs1 9.23%
Clc1ccc(-c2cc(-c3ccccc3)on2)cc1 10.5%
COc1cccc(OCC(=O)Nc2ccccc2C(N)=O)c1 8.69%
Cc1ccc(OCC(=O)Nc2ccccc2F)cc1 12.7%
Cc1cc(C)c(C#N)c(N2CCSCC2)n1 2.58%
O=C(Nc1ccc(Cl)cc1Cl)c1ccc2c(c1)OCCO2 2.85%
O=C(Nc1ncccc1O)c1ccc2ccccc2c1 8.12%
NC(=O)c1ccccc1NC(=O)c1ccc2c(c1)OCO2 16.1%
O=C(Nc1ccccc1F)c1ccc2c(c1)OCO2 12.6%
Cc1nc(NC(=O)c2ccc3c(c2)OCCO3)ccc1Br 7.19%
O=C(Nc1cccnc1)c1ccc(Oc2ccccc2)cc1 9.21%
COCCn1c(C)cc(C(=O)CSc2nc3ccccc3c(=O)n2Cc2ccco2)c1C 18.6%
Nc1cc([N+](=O)[O-])ccc1OCc1ccccc1 8.87%
O=C(Nc1cc2c(cc1Br)OCCCO2)c1ccccc1 7.2%
C/C(=C\c1ccccc1)C(=O)NCCc1ccccc1 15.1%
CN(CCO)C(=O)c1ccc(-c2nn(C)c(=O)c3ccccc23)cc1 9.07%
O=C(Nc1cccc(F)c1)Nc1ccc2c(c1)CCC2 6.92%
O=C(Nc1ccc2c(c1)CCC2)c1cccs1 4.74%
O=C(CCNC(=O)c1ccc(Cl)cc1)NC1CCCCCC1 10.6%
CCOc1cc(/C=N/NC(=O)CSc2nnc(C)s2)ccc1OCc1ccccc1Cl -1.65%
O=c1oc(CCO)cc2ccc(-c3ccc4[nH]ccc4c3)cc12 13.7%
O=c1c2ccccc2oc2cc(-c3ccc4cc[nH]c4c3)ccc12 7.52%
CC1CCc2c(sc(/N=C/c3ccco3)c2C(N)=O)C1 (stereo not given) 5.79%
Fc1ccc2cc(-c3ccccc3F)ncc2c1 11.3%
Cc1cc(NC(=O)c2ccc(OCC3CCCO3)cc2)ccc1Br (stereo not given) 11.3%
O=c1c2ccccc2nc2c3ccccc3c(NCc3ccccn3)nn12 6.04%
O=C(CSc1nc2ccccc2c(=O)n1NC(=O)c1ccccc1)c1ccc(Cl)cc1 6.68%
Cn1cccc1C(=O)OCC(=O)Nc1ccc2c(c1)OCCO2 2.19%
Cc1ccccc1Cn1nnc(C(=O)Nc2ccc3c(c2)OCCO3)c1N 18%
Fc1ccccc1-c1nc2ccccc2[nH]1 7.36%
CCOC(=O)c1sc(=NC(=O)c2ccccc2)n(C)c1C 12.3%
CCOC(=O)c1sc(=NC(=O)c2ccc(C)cc2)n(C)c1C 5.95%
NC(=O)c1cc(Cl)ccc1OCC(=O)Nc1ccc2c(c1)OCO2 15.9%
O=C(O)c1ccc(N/N=C/c2cccc3cccnc23)cc1 7.3%
Oc1ccccc1/C=N/Nc1cccc2cccnc12 11%
Cc1ccc(C(=O)Nc2cccc(C(=O)N3CCOCC3)c2)cc1 13.5%
Cn1cccc1C(=O)OCC(=O)N1CCc2ccccc21 13.9%
COC(=O)N=Nc1c(O)[nH]c2ccc(Br)cc12 13%
O=C(N=Nc1c(O)[nH]c2ccc(Br)cc12)c1ccco1 8.44%
O=C1CCN(Cc2ccccc2)C=C1c1ccc2ccccc2c1 9.52%
CC(C)=CC(=O)Nc1ccc(Cl)cc1 11.1%
O=C(NCCc1cccc(Cl)c1)c1ccc2c(c1)OCO2 1.66%
Cc1ccc(-n2nc3ccc(NC(=O)/C=C/c4ccco4)cc3n2)cc1 7.6%
O=C(/C=C/c1ccco1)Nc1cccnc1 3.46%
O=C(/C=C/c1ccco1)Nc1cccnc1Cl 14.5%
COc1cccc(NC(=O)/C=C/c2ccco2)c1 15.9%
COc1ccc(-c2cc3nc4n(c(=O)c3s2)CCCCC4)cc1 3.29%
COc1cccc(-c2cc(C(=O)N3CCCCCC3)no2)c1 3.16%
O=C(COc1ccc(F)cc1Cl)NC1CCCCCC1 6.97%
COc1ccc2c(c1)-c1nc(NC(=O)c3ccco3)sc1CC2 13%
N/C(=N\OC(=O)c1ccco1)c1ccccc1 10.3%
COc1ccccc1C(=O)O/N=C(\N)c1ccccc1Cl 9.49%
COc1ccccc1C(=O)O/N=C(\N)c1ccccn1 7.03%
Cc1cccc(C(=O)O/N=C(\N)c2ccc(Cl)cc2)c1 17.3%
COc1ccc(C(=O)O/N=C(\N)c2ccc(Br)cc2)cc1 14.7%
N/C(=N\OC(=O)c1ccco1)c1cccnc1 1.97%
COc1ccc(-c2cc(-c3ccc(C)cc3)n[nH]2)c(O)c1 3.59%
NS(=O)(=O)c1ccc2nc(NC(=O)Nc3ccccc3F)sc2c1 15.6%
Cc1ccc2[nH]c(-c3cccc(N)c3)cc2c1 10.4%
O=C(/C=C/c1ccc(F)cc1)NCCC1=CCCCC1 5.54%
CC(C)(C)c1ccc(NC(=O)c2ccc(=O)[nH]n2)cc1 6.11%
COc1ccc2cc(-c3ccsc3)ncc2c1 5.78%
O=C1CC(c2ccco2)CC2=C1C=Nc1ccccc1N2 (stereo not given) -0.043%
CC1(C)CC(=O)C2=C(C1)Nc1ccccc1NC2c1ccc2c(c1)OCO2 (stereo not given) 14.2%
O=C(NCCc1cccs1)c1ccc(Cl)c(Cl)c1 10.3%
COc1ccccc1C1CC(c2cccs2)=Nc2ccccc2S1 (stereo not given) -0.562%
COc1ccc2oc(C(=O)Nc3ccc(C)cn3)c(C)c2c1 4.94%
COc1ccc(/C=N/Nc2nc3ccccc3o2)cc1O -6.25%
COc1cc(/C=N/Nc2ccccn2)ccc1O 15.7%
Nc1[nH]n(-c2ccccc2)c(=O)c1N=Nc1ccccc1[N+](=O)[O-] 14.7%
COCCNC(=O)c1ccc2c(Cl)c3c(nc2c1)CCC3 11.6%
CCOC(=O)c1c(C)[nH]c(C(=O)OCc2ccccc2)c1C 11.5%
CCOC(=O)c1c(C)[nH]c(C(=O)OCC(=O)c2ccccc2)c1C 14.7%
CCOC(=O)N1CCC(N2CCCC(C(=O)c3cc(F)ccc3OC)C2)CC1 (stereo not given) -0.943%
COc1ccc(N2CCN(c3ccc(NC(=O)/C=C\C(=O)O)cc3)CC2)cc1 0.048%
Cc1ccc(-c2nn(-c3ccccc3)cc2C=O)o1 9.4%
O=C(NCc1cccnc1)C(=O)Nc1nc2ccccc2s1 7.41%
OCC1(CCOc2ccccc2)CCN(Cc2ccccc2C(F)(F)F)CC1 -1.43%
Nc1ccc2nc(NC(=O)C3CCCCC3)sc2c1 13.5%
Cc1cc(/C=N/NC(=O)c2ccccc2F)c(C)n1-c1ccccc1 5.67%
COc1ccc(CN2C(=O)c3cccc4cccc(c34)C2=O)cc1 -0.645%
COc1ccc(N2C(=O)c3ccccc3C2O)cc1 (stereo not given) 7.59%
O=C(c1cc2cc(F)ccc2[nH]1)N1CCc2ccccc21 10.3%
Cc1ccnc2ccc(-c3nc4ccccc4o3)cc12 12.7%
Cc1ccc(-c2nc3ccsc3c(=O)o2)cc1 8%
COc1ccc(C2CC(=O)N(C)c3ccccc3S2)cc1OC (stereo not given) 17.8%
Clc1cccc(-c2ccc3ncnc(NCc4cccs4)c3c2)c1 8.6%
O=c1cc(-c2ccccc2)oc2ccc(Cl)cc12 8.75%
O=c1cc(-c2ccc3c(c2)OCCO3)oc2ccc(Cl)cc12 5.72%
C/C(=N/NC(=O)c1ccco1)c1ccc(NC(=O)c2ccc(F)cc2)cc1 3.65%
Cc1cccc(-c2nnc(-c3cccc4ccccc34)o2)c1 6.2%
Cc1ccccc1-c1nnc(-c2cccc3ccccc23)o1 7.55%
Nc1ccc(-c2nnc(-c3ccc(N)cc3)o2)cc1 9.86%
Cc1ccc(NC(=O)N2CCC(c3ccccc3)C2)cc1C (stereo not given) 18%
CCc1cc(C(=O)Cc2nc3ccccc3[nH]2)c(O)cc1O 5.81%
O=C(Cc1nc2ccccc2[nH]c1=O)c1ccccc1 7.66%
CCc1ccc(C(=O)COC(=O)c2ccccc2OC)cc1 15.9%
COc1ccc(-c2nnc(SCC(=O)Nc3cccc(Cl)c3)o2)cc1 5.55%
COc1ccc(-c2nnc(SCC(C)C)o2)cc1 5.72%
Cc1onc(C(=O)Nc2sc3c(c2C#N)CCCC3)c1[N+](=O)[O-] 3.37%
Cc1cc(NC(=O)c2cccc(F)c2)ncc1NC(=O)c1ccco1 5.89%
Cc1ccc(N/C=C/C(=O)c2ccco2)c(O)c1 12.8%
O=C(/C=C/C=C/c1ccccc1)c1ccco1 19.1%
Cc1ccnc(NC(=O)c2cc3cc(F)ccc3s2)c1 5.25%
CC(C)NC(=O)c1cc(-c2cccs2)on1 21.6%
Cc1ccc(NC(=O)c2cc(-c3cccs3)on2)cc1C 9.24%
CCc1cc(CNC(=O)CCc2nnc(CCCc3ccccc3)o2)on1 12%
O=C(NC(=O)c1ccc(F)cc1F)Nc1ccc(Cl)cc1 17.1%
Nc1ccc(O)c2c(=O)cc(-c3ccccc3Cl)oc12 7.45%
